CHO-K1 Ca ag: counter-screen for M1 agonists: effect in parental CHO-K1 cells. Fluo-8 calcium fluorescence; scaled to maximal ATP response, vehicle zero. activation, % at 3 µM. 360,000 compounds, 0.48% hits; in the data active = activation above about 15%;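 also: untransfected CHO-K1 host cells lacking M1 receptor as counterscreen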
CHRM1 antagonist: human M1 muscarinic receptor antagonists, primary screen, CHO-K1 cells, Fluo-8 calcium fluorescence, 1536-well. inhibition, % at 3 µM. Muscarinic acetylcholine receptor M1 (Homo sapiens), P11229. AID 588852, 2011. CHO-K1 hM1, ACh EC80 antagonist. 360,000 compounds, 1.3% hits;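 active = percent inhibition above its own plate's cutoff, namely the mean of that plate's compound wells plus 3 SD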;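 also: peak over basal fluorescence ratio during 140 s after agonist addition; 0% = ACh EC80 plus DMSO and 100% = DMSO alone without agonist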
Target sequence (P11229 whole entry, looked up): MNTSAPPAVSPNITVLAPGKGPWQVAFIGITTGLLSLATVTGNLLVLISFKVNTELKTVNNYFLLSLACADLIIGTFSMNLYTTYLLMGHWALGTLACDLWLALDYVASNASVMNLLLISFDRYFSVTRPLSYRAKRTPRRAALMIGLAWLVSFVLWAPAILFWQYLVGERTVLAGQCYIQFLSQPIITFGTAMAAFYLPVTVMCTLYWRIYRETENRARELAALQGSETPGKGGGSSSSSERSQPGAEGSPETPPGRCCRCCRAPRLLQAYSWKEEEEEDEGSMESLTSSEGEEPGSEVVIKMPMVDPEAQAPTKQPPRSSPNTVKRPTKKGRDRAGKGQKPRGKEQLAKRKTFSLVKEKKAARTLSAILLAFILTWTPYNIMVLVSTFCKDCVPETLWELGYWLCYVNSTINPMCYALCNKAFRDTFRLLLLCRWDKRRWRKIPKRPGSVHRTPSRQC
M1 PAM: human M1 muscarinic receptor positive allosteric modulators, primary screen, CHO-K1 cells, Fluo-8 calcium fluorescence, 1536-well; AID 588819, 2011; CHO-K1 hM1, ACh EC20; 0% = ACh EC20, 100% = maximal ACh; activation, % at 3 µM; 360,000 compounds, 0.088% hits; in the data active = activation above about 19%, passing the limit was not always enough
M1 PAM parental: nonselective calcium activators in parental CHO-K1 cells, primary screen, counter-screen for M1 PAM project, cell-based, Fluo-8 calcium fluorescence, full deck, 1536-well; ATP EC20; 0% at ATP EC20, 100% at ATP max; activation, % at 3 µM; 360,000 compounds, 0.02% hits; AID 602247, 2012;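 active = activation above the run cutoff, the mean activation of all test compounds plus 3 SD, cut at about 40% in these data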;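 also: peak over basal fluorescence ratio in a 140 s read after ATP addition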
CHRM1 agonist: human M1 muscarinic receptor agonists, primary screen, Fluo-8 calcium fluorescence, CHO-K1 cells, HTS; 360,000 compounds, 0.33% hits; AID 588814, 2011; activation, % at 3 µM; Muscarinic acetylcholine receptor M1 (Homo sapiens), P11229; CHO-K1 hM1, agonist mode; 0% DMSO, 100% acetylcholine EC100;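 active = activation above the run's mean compound activation plus 3 SD, cut at about 16% in these data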;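 also: peak over basal fluorescence ratio within a 140 s kinetic read after compound addition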
CHO-K1 Ca antag: counter-screen for M1 antagonists: effect in parental CHO-K1 cells; ATP-induced calcium, Fluo-8 fluorescence; inhibition, % at 3 µM; 360,000 compounds, 0.6% hits; AID 602250;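 active = inhibition above a per-plate cutoff, the plate's mean sample inhibition plus 3 SD, cut at about 24% in these data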;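 also: 0% = DMSO plus EC80 ATP and 100% = DMSO alone without ATP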
* marks the source's active call; other numbers are inactive results. This is a sample that favours compounds with a hit; in the whole collection about 2.3% have one here.

SMILES	CHO-K1 Ca ag	CHRM1 antagonist	M1 PAM	M1 PAM parental	CHRM1 agonist	CHO-K1 Ca antag
S=C(NCc1cccs1)Nc1cc(Cl)cc(Cl)c1	14	43*	-20	3	2	16
COc1ccc(S(=O)(=O)N(CC(=O)NCC2CCCO2)c2ccc(F)cc2)cc1OC (stereo unspecified)	1	16	0	-6	-1	26*
C(=C\c1ccccc1)/CN1CCN(C(c2cccs2)c2nnnn2-c2ccc3c(c2)OCCO3)CC1 (stereo unspecified)	1	90*	-26	12	-5	-17
Clc1cccc(-c2ccc(CNCc3ccccn3)o2)c1	4	-5	6	25	-7	-13
CC(CNC(=O)c1cc(COc2ccc3ncccc3c2)on1)c1ccccc1 (stereo unspecified)	17*	43*	-14	-6	2	18

Screening data (PubChem)
